According to ChEMBL document CHEMBL2218924, “A broad activity screen in support of a chemogenomic map for kinase signalling research and drug discovery” (Biochem J, 2013):

target: Maternal embryonic leucine zipper kinase (Homo sapiens) (UniProt Q14680); conditions: at 10 µM
Sequence (Q14680 whole entry, looked up): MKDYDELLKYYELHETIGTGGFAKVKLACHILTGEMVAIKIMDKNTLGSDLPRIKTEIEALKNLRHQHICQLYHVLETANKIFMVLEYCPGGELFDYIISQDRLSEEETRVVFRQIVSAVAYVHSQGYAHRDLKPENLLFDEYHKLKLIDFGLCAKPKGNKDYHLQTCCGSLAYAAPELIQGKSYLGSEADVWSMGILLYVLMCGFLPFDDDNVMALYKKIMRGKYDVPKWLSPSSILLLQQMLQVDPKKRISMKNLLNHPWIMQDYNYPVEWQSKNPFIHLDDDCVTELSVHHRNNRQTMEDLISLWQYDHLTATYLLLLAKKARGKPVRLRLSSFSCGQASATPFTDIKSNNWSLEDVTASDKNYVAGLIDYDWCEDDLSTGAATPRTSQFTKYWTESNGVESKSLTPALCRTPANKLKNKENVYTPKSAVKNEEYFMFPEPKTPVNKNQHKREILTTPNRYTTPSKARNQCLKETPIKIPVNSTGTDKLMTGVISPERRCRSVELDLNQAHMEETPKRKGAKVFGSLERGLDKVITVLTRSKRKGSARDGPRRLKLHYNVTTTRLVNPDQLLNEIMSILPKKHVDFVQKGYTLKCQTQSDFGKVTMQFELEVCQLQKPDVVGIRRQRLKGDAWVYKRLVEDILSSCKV

Compound | residual activity [%]
C[S+]([O-])c1ccc(-c2nc(-c3ccc(F)cc3)c(-c3ccncc3)[nH]2)cc1 (stereo not given) | 84
COC(=O)[C@@]1(O)C[C@H]2O[C@]1(C)n1c3ccccc3c3c4c(c5c6ccccc6n2c5c31)C(=O)NC4 | -1
COc1ccc2c(c1)/C(=C/c1cnc[nH]1)C(=O)N2 | 3
O=C1Nc2ccc3ncsc3c2/C1=C/c1c[nH]cn1 | 1
O=C1c2ccccc2-c2nc3nnnn3nc21 | 33
CCn1cnc2c(Nc3cccc(Cl)c3)nc(N[C@@H]3CCCC[C@@H]3N)nc21 | 18
COc1cc(OC)c(/C=C2\C(=O)Nc3ccccc32)c(OC)c1 | 77
COc1ccc2c(c[n+](C)c3c4cc5c(cc4ccc23)OCO5)c1OC | 31
CC(C)[C@H](CO)Nc1nc(Nc2cccc(Cl)c2)c2ncn(C(C)C)c2n1 | 18
O=C1NC(=O)c2c1c1c3ccccc3n3c1c1c2c2ccccc2n1C1CCC3O1 | 72
N/C(=N\[N+](=O)[O-])N/N=C\c1ccc(-c2cccc([N+](=O)[O-])c2)o1 | 85
COc1cc2ncnc(Nc3ccc(OCc4ccccc4)cc3)c2cc1OC | 77
CCc1nc(-c2ccc(OC)cc2)[nH]c1-c1ccncc1 | 65
O=c1[nH]c2ccccc2n1C1CCN(Cc2ccc(-c3nc4cc5[nH]cnc5cc4nc3-c3ccccc3)cc2)CC1 | 65
c1cc(-c2cnn3cc(-c4ccc(OCCN5CCCCC5)cc4)cnc23)ccn1 | -1
O=[N+]([O-])/C=C/c1ccc2c(c1)OCO2 | 84

target: Misshapen-like kinase 1 (Homo sapiens) (UniProt Q8N4C8); conditions: at 1 µM
Sequence (Q8N4C8 whole entry, looked up): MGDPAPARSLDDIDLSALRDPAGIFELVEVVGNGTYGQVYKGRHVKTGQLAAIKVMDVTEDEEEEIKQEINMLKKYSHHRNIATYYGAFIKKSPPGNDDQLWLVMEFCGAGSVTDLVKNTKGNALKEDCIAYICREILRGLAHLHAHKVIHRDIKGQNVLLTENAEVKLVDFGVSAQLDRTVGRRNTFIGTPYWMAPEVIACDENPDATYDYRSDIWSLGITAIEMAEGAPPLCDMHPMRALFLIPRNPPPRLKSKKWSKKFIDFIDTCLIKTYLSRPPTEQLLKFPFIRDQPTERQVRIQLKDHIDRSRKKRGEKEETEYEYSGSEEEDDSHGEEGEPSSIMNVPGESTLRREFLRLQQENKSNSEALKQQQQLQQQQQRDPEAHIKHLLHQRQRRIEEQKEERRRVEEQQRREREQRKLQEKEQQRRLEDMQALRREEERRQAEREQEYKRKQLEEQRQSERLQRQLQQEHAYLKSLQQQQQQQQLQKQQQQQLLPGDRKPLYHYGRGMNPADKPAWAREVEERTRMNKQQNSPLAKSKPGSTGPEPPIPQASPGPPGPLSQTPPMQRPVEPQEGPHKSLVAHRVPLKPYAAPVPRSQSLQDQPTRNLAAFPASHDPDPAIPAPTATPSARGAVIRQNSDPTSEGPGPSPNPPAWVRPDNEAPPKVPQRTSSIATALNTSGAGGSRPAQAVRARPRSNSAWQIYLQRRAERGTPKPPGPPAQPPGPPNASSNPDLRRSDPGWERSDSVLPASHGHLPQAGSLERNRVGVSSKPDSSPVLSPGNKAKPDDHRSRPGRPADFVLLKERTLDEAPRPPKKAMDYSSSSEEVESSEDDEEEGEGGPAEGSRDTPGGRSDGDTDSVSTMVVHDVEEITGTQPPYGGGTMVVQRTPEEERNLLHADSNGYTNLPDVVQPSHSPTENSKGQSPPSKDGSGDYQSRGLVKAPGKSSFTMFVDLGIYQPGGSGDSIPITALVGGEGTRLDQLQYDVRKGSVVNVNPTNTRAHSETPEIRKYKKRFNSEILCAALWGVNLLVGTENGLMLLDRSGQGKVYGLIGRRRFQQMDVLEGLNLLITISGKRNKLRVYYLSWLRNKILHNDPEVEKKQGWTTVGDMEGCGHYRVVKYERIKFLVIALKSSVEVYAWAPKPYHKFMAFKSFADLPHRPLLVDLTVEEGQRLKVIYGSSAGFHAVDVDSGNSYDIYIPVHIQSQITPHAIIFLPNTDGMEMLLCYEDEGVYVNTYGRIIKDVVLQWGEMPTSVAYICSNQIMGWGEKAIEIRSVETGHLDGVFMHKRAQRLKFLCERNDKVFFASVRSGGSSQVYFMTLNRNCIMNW

Compound | residual activity [%]
C[S+]([O-])c1ccc(-c2nc(-c3ccc(F)cc3)c(-c3ccncc3)[nH]2)cc1 (stereo not given) | 112
COC(=O)[C@@]1(O)C[C@H]2O[C@]1(C)n1c3ccccc3c3c4c(c5c6ccccc6n2c5c31)C(=O)NC4 | 0
COc1ccc2c(c1)/C(=C/c1cnc[nH]1)C(=O)N2 | 68
O=C1Nc2ccc3ncsc3c2/C1=C/c1c[nH]cn1 | 27
O=C1c2ccccc2-c2nc3nnnn3nc21 | 105
COc1cc(OC)c(/C=C2\C(=O)Nc3ccccc32)c(OC)c1 | 105
COc1ccc2c(c[n+](C)c3c4cc5c(cc4ccc23)OCO5)c1OC | 97
O=C1NC(=O)c2c1c1c3ccccc3n3c1c1c2c2ccccc2n1C1CCC3O1 | 86
N/C(=N\[N+](=O)[O-])N/N=C\c1ccc(-c2cccc([N+](=O)[O-])c2)o1 | 99
COc1cc2ncnc(Nc3ccc(OCc4ccccc4)cc3)c2cc1OC | 87
O=c1[nH]c2ccccc2n1C1CCN(Cc2ccc(-c3nc4cc5[nH]cnc5cc4nc3-c3ccccc3)cc2)CC1 | 97
CC(C)(C)c1cc(C=C(C#N)C#N)cc(Br)c1O | 122
c1cc(-c2cnn3cc(-c4ccc(OCCN5CCCCC5)cc4)cnc23)ccn1 | 59
O=[N+]([O-])/C=C/c1ccc2c(c1)OCO2 | 97
